High-throughput results: PubChem, National Center for Advancing Translational Sciences (NCATS)
TrxR1 inh: blocks rat thioredoxin reductase 1. O89049. recombinant rTrxR1, NADPH fluorescence consumption, selenite substrate. Potency, µM (titrated, usually from 114 µM), for inactives: top-dose activity change, negative = inhibition, actives largely listed as inhibitors. actives 1% (n = 390,000); note: potency is the fitted concentration of half-maximal effect; nearly all actives have a fitted effect of over 65% in size
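Rat TrxR1 (90 nM in the dispensed reagent) was pre-reduced with 400 uM NADPH for 5 min at room temperature, then incubated with compound for 15 min. After 400 uM selenite was added, NADPH fluorescence (Ex 340/Em 450 nm) was followed for 8 min.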
Six1-Eya2 blk: blocks human Six1 binding to Eya2. actives 0.56% (n = 360,000). AlphaScreen GST-Six1/His-Eya2 binding, biochemical; active compounds read low. activity change, % (no concentration beside the values); in the data active = activity change below about -65%; inconclusive = mostly about -30% to -63%
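Compounds are tested against tagged Six1 and Eya2 proteins bridged by glutathione donor and nickel acceptor beads; after a one-hour incubation at 37 °C without light, AlphaScreen emission is recorded.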
TrxR1 substrate: rat thioredoxin reductase 1 substrate activity | O89049 | Potency, µM (highest dose often 114 µM), without a hit: at the top dose activity change, negative = substrate turnover | AID 588456 | purified TrxR1 substrate turnover, NADPH consumption readout | actives 0.01% (n = 390,000); note: potency is the fitted concentration of half-maximal effect; nearly all actives have a fitted effect of over 50% in size
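Rat TrxR1, dispensed at 90 nM, was prereduced with 400 uM NADPH (final) for 5 min at ~22 deg C, then incubated with compound 15 min before 400 uM selenite. A first-read NADPH fluorescence drop versus no-compound background flagged substrates.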
CtBP-E1A inh: CtBP/E1A binding inhibition | AlphaScreen GST-E1A/His-CtBP binding, 1536-well; active compounds read low | activity change, % (concentration not given with the values) | actives 0.49% (n = 340,000); in the data active = activity change below about -65%; inconclusive = mostly about -30% to -63%
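AlphaScreen with 125 nM GST-E1A and 125 nM His-CtBP (5X stocks) in Tris pH 8.0, 300 mM NaCl, BSA, Tween 20, TCEP. Compounds preincubated 2 h at 37 deg C, then glutathione donor/nickel acceptor beads added for 1 h at 37 deg C in dark.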
GALK inhibitor: blocks human galactokinase activity; Purified GALK, Kinase-Glo residual ATP luminescence; Potency, µM (top dose mostly 57.5 µM), for inactives: at the top dose activity change, negative = inhibition, hits mostly inhibitors; actives 0.007% (n = 270,000); note: potency is the fitted concentration of half-maximal effect
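Galactose (100 uM) and ATP (35 uM) were turned over by 5 nM GALK for 1 h at RT. Kinase-Glo Plus then converted the remaining ATP into a luminescent signal.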
Eya2 phos inh: inhibitors of human Eya2 phosphatase activity; Potency, µM (titrated, usually from 76.9 µM), without a hit: at the highest dose activity, negative = inhibition, hits mostly inhibitors; actives 0.006% (n = 330,000); AID 488837; recombinant Eya2, OMFP fluorescence dephosphorylation (OMFP is methylfluorescein phosphate); note: potency is the fitted concentration of half-maximal effect
Target sequence (O00167 whole entry, looked up): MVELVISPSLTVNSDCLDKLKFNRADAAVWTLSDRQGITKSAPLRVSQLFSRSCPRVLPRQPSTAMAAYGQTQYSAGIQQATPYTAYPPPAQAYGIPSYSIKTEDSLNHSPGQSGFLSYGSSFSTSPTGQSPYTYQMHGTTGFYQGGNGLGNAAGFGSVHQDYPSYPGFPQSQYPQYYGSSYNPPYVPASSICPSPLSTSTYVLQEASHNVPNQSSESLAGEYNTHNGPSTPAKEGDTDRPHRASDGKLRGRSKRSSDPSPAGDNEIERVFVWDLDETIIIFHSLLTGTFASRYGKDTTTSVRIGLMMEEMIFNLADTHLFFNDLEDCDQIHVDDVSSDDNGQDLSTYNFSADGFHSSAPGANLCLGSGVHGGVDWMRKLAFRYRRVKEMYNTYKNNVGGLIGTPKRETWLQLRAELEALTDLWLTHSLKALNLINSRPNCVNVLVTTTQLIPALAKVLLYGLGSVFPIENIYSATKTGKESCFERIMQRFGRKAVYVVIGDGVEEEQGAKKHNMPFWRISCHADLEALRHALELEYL
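Eya2 protein (added as 0.2 uM solution) was preincubated with compound for 10 min at ambient temperature in 50 mM HEPES pH 7.5, 50 mM NaCl, 5 uM MgCl2, 0.05% BSA, 1 mM DTT. OMFP (added at 50 uM) then reacted 10 min; fluorescence read at 485/525 nm.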
An asterisk follows results filed as active; [ ] = remark or other dose. Sampled rows, rich in hits. Any-hit rate of the full collection: about 1.5%. Unless noted, calls come from the whole dose curve; as a rule, active = well fitted curve in the direction sought with a large enough effect; inconclusive = small, poorly fitted or top-dose-only effect, or another doubt; inactive = no such curve, though single readings can be large; an effect the other way counts as inactive or inconclusive. % is set by controls: 0 for no effect and ±100 for the full control effect.

What do the screens show for `O=C1NC(=O)C(=Cc2ccccc2Oc2ccc(F)cc2)C(=O)N1`?
TrxR1 inh: 12.6µM*; Six1-Eya2 blk: 3.0; TrxR1 substrate: -3.9%[57.1 µM]; CtBP-E1A inh: -1.2; GALK inhibitor: -2.8%; Eya2 phos inh: -0.4%

What do the screens show for `O=C(N/N=C/c1c(O)n(Cc2ccc(F)cc2)c(=S)[nH]c1=O)c1ccncc1`?
TrxR1 inh: -5.4%; Six1-Eya2 blk: inconclusive; TrxR1 substrate: 3.6%; CtBP-E1A inh: -66.8*; GALK inhibitor: -3.2%; Eya2 phos inh: -2.9%

Results for CCN1C[C@]2(C)CC[C@H](O)[C@@]34[C@@H]5C[C@@H]6[C@@H](OC)C[C@@](O)(C5[C@H]6O)[C@@H](C[C@@H]23)[C@@H]14 ?
TrxR1 inh: 0.8%

What do the screens show for `CN1C(=O)C(=Cc2ccc(-c3cccc(Cl)c3)o2)C(=O)N(C)C1=O`?
Eya2 phos inh: -10.5%

How did Cc1cccc(N2C(=O)NC(=O)/C(=C/c3cc4c(cc3[N+](=O)[O-])OCO4)C2=O)c1 do in these assays?
TrxR1 inh: 7.08µM*; Six1-Eya2 blk: 5.3; TrxR1 substrate: 8.7%[57.1 µM]; CtBP-E1A inh: 2.8; GALK inhibitor: 3.3%; Eya2 phos inh: 13.2%

Results for CCCCC(=O)N/N=C/c1c(O)n(-c2cccc3ccccc23)c(=O)[nH]c1=O ?
TrxR1 inh: 5.8%; Six1-Eya2 blk: -70.8*; TrxR1 substrate: -7.4%; GALK inhibitor: -2.4%; Eya2 phos inh: -7.5%

How did COc1ccc(N2C(=O)/C(=C/c3ccc(OC)c(OC)c3)C(=O)NC2=S)cc1 do in these assays?
TrxR1 inh: 12.6µM*; Six1-Eya2 blk: -12.4; TrxR1 substrate: -0.5%; CtBP-E1A inh: 0.5; GALK inhibitor: 0.9%; Eya2 phos inh: -0.3%

How did CN1CCC(O)(c2ccc(Cl)cc2)C(C(=O)c2ccc(Cl)cc2)C1 (centres undefined) do in these assays?
TrxR1 inh: 0.112µM*; Six1-Eya2 blk: -2.7; TrxR1 substrate: 4.4%; CtBP-E1A inh: -5.0; GALK inhibitor: 7.7%; Eya2 phos inh: 9.7%

What do the screens show for `COc1ccc(/C=C/c2nc(-c3ccccc3O)n(-c3ccccc3)n2)cc1OC`?
TrxR1 inh: -19.5%; TrxR1 substrate: 35.6%

Results for C[C@]12CC[C@H]3C(=CCc4cc(O)ccc43)[C@@H]1CCC2=O ?
TrxR1 inh: inconclusive; Six1-Eya2 blk: 3.6; TrxR1 substrate: 1.2%; CtBP-E1A inh: -17.3; GALK inhibitor: 4.4%; Eya2 phos inh: 0.1%

Results for CC(=O)Nc1ccc(N=Cc2c(O)n(Cc3ccco3)c(=O)[nH]c2=O)cc1 ?
TrxR1 inh: -51.8%; Six1-Eya2 blk: -18.0; TrxR1 substrate: -4.1%[57.1 µM]; CtBP-E1A inh: -2.3; Eya2 phos inh: 6.0%

What do the screens show for `CCCCC(=O)N/N=C/c1c(O)n(CCCC)c(=S)[nH]c1=O`?
TrxR1 inh: -2.4%[57.1 µM]; Six1-Eya2 blk: -73.6*; TrxR1 substrate: 0.4%[57.1 µM]; CtBP-E1A inh: -65.8*; GALK inhibitor: -2.9%; Eya2 phos inh: -0.1%

How did CCn1c(O)c(/C=N/NC(=O)c2ccncc2)c(=O)[nH]c1=S do in these assays?
TrxR1 inh: -18.2%; Six1-Eya2 blk: -17.3; TrxR1 substrate: -12.8%; GALK inhibitor: -3.4%; Eya2 phos inh: -11.5%

Results for O=C(O)c1ccccc1-c1ccc(C=C2C(=O)N(c3ccccc3)C(=S)N(c3ccccc3)C2=O)o1 ?
TrxR1 inh: 8.91µM*; Six1-Eya2 blk: -3.0; TrxR1 substrate: 1.4%; GALK inhibitor: -3.1%; Eya2 phos inh: 14.2%

What do the screens show for `O=C1NC(=O)C(=Cc2cc3c(cc2[N+](=O)[O-])OCO3)C(=O)N1`?
TrxR1 inh: 8.91µM*; Six1-Eya2 blk: -14.4; TrxR1 substrate: 9.5%; CtBP-E1A inh: -1.5; GALK inhibitor: -1.0%; Eya2 phos inh: 5.8%

How did CCCCC(=O)N/N=C/c1c(O)n(C2CC2)c(=S)[nH]c1=O do in these assays?
TrxR1 inh: -8.2%; Six1-Eya2 blk: 0.1; TrxR1 substrate: -4.3%; CtBP-E1A inh: 4.1; GALK inhibitor: 4.5%; Eya2 phos inh: 0.8%

Results for CN1C(=O)C(=Cc2ccc(N3CCCCCC3)o2)C(=O)N(C)C1=S ?
TrxR1 inh: 2.9%[57.1 µM]; Six1-Eya2 blk: 7.7; TrxR1 substrate: -8.8%; CtBP-E1A inh: 2.6; GALK inhibitor: 7.2%; Eya2 phos inh: -1.6%

How did C[C@H]1CCCC=CC2C[C@H](O)C[C@@H]2[C@H](O)C=CC(=O)O1 (some centres undefined) do in these assays?
TrxR1 inh: 8.1%; TrxR1 substrate: 1.8%

What do the screens show for `COC(=O)COc1ccc(/C=C2\C(=O)NC(=S)N(c3ccc(C)cc3)C2=O)cc1OC`?
TrxR1 inh: 3.98µM*; Six1-Eya2 blk: -3.4; TrxR1 substrate: 0.2%; CtBP-E1A inh: 4.4; GALK inhibitor: 7.7%; Eya2 phos inh: 6.6%

What do the screens show for `COc1ccc(N2C(=O)/C(=C/c3ccc(C)o3)C(=O)NC2=S)c(OC)c1`?
TrxR1 inh: 14.1µM*; Six1-Eya2 blk: 5.8; TrxR1 substrate: -2.1%; GALK inhibitor: 1.8%; Eya2 phos inh: -1.9%

How did O=C1NC(=O)C(=Cc2ccccc2[N+](=O)[O-])C(=O)N1 do in these assays?
TrxR1 inh: 7.94µM*; Six1-Eya2 blk: -27.1; TrxR1 substrate: 5.7%; CtBP-E1A inh: 9.6

Results for CCOC(=O)CSCCOc1ccc(C=C2C(=O)NC(=O)NC2=O)cc1OC ?
TrxR1 inh: inconclusive; Six1-Eya2 blk: -19.8; TrxR1 substrate: -9.6%[57.1 µM]; CtBP-E1A inh: -5.9; GALK inhibitor: -0.8%; Eya2 phos inh: 9.7%

What do the screens show for `CN1C(=O)C(=Cc2ccccc2Oc2ccc(Cl)c(F)c2)C(=O)N(C)C1=O`?
TrxR1 inh: 11.2µM*; Six1-Eya2 blk: -5.1; TrxR1 substrate: -5.5%; CtBP-E1A inh: 0.8; GALK inhibitor: 5.9%; Eya2 phos inh: 0.6%

How did CCOC(=O)COc1ccc(/C=C2\C(=O)NC(=S)N(c3ccc(OC)cc3)C2=O)cc1OC do in these assays?
TrxR1 inh: 3.16µM*; Six1-Eya2 blk: -2.9; TrxR1 substrate: -0.7%; CtBP-E1A inh: 1.0; GALK inhibitor: 0.5%; Eya2 phos inh: 17.7%

Results for CCCCC(=O)N/N=C/c1c(O)n(Cc2ccco2)c(=O)[nH]c1=O ?
TrxR1 inh: -6.6%[11.4 µM]; Six1-Eya2 blk: -74.5*; TrxR1 substrate: -0.5%[11.4 µM]; CtBP-E1A inh: inconclusive; GALK inhibitor: -0.2%; Eya2 phos inh: -8.7%

How did Cc1cc(C=C2C(=O)NC(=O)NC2=O)c(C)n1-c1ccc2c(c1)OCO2 do in these assays?
TrxR1 inh: -35.2%; Six1-Eya2 blk: 8.1; TrxR1 substrate: -11.5%; CtBP-E1A inh: 11.0; GALK inhibitor: -3.5%; Eya2 phos inh: 14.0%
